Source: PubChem (National Center for Advancing Translational Sciences (NCATS))
Pf growth 48h: P. falciparum growth inhibition at 48 hours (one generation); P. falciparum luciferase growth in erythrocytes, 48 h; Potency, µM (series often up to 28.7 µM), for inactives: at the top dose activity change, negative = inhibition, hits mostly inhibitors; 310,000 tested, 5.9% active; AID 504832; also: potency is read from the fitted curve at half-maximal effect; % is scaled to controls: 0 for no effect and ±100 for the full control effect
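Read-out is firefly luciferase luminescence from an integrated reporter in P. falciparum, so falling signal marks reduced parasite growth. Infected erythrocytes were at 2% hematocrit and 0.1% parasitemia (final) in Albumax-supplemented RPMI 1640.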
Shiga inhibitor: blocks Shiga toxin action in Vero cells; Vero cells, Shiga toxin protein synthesis inhibition reporter; inhibition, % at 38.7 µM; 290,000 tested, 9.2% active; AID 2315; in the data active = inhibition mostly above about 28%, no sharp cut-off; inactive = mostly below about 43%; also: 0% is about no effect
CHX counter: affects cycloheximide protein synthesis inhibition readout, counter-screen; cell reporter, cycloheximide protein synthesis inhibition counterscreen; max response, %; 300,000 tested, 12% active; in the data active = max response mostly above about 13%, no sharp cut-off; inactive = mostly below about 14%; also: read at 38.3 µM for the half of the compounds with a filed dose; 0% is about no effect
NS1 inh: influenza NS1 inhibition; 270,000 tested, 0.4% active; Potency, µM (highest dose often 46.1 µM), inactives show at the top dose activity, positive = more growth; calls by dose curve; also: potency is read from the fitted curve at half-maximal effect; actives are rising curves; nearly all actives have a fitted effect of over 50% in size
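A cell-based growth assay was used: compounds that relieve NS1-induced slow growth of budding yeast raise OD600. Assay medium was yeast nitrogen base with ammonium sulphate and -URA supplement, pH 6.0, with 2% galactose.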
Pf growth 96h: P. falciparum growth inhibition at 96 hours. P. falciparum luciferase reporter growth, 96 h. Potency, µM (series often up to 28.7 µM), for inactives: top-dose activity change, negative = inhibition, actives largely listed as inhibitors. 320,000 tested, 6.9% active; also: potency is read from the fitted curve at half-maximal effect; % is scaled to controls: 0 for no effect and ±100 for the full control effect
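Two parasite generations (96 h, 37 C, 5% CO2) of compound exposure in infected erythrocytes (0.05% parasitemia, 2% hematocrit). Luciferase-reporter P. falciparum; decreased luminescence indicates inhibited growth, aimed at apicoplast-acting delayed death.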
Giardia FBPA inh: blocks Giardia fructose-bisphosphate aldolase activity; Potency, µM (titrated, usually from 59.6 µM), without a hit: at the highest dose activity, negative = inhibition, actives largely listed as inhibitors; A8B2U2; AID 2451; 290,000 tested, 0.71% active; purified Giardia FBPA; also: potency is read from the fitted curve at half-maximal effect; % is scaled to controls: 0 for no effect and ±100 for the full control effect; nearly all actives have a fitted effect of over 55% in size
Target sequence (A8B2U2 whole entry, looked up): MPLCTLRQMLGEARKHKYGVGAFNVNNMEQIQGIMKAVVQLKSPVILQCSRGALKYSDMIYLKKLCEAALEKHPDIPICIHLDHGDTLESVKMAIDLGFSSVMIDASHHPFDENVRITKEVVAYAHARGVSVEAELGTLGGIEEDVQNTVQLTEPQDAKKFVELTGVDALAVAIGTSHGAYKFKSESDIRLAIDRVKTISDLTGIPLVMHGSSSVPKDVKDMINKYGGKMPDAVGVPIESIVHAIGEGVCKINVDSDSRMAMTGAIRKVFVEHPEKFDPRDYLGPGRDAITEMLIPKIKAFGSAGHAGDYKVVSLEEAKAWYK
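40 nM FBPA preincubated 10 min at RT with compound (up to 57.5 uM final), then substrate plus GAPDH/TPI/NAD/arsenate coupling and diaphorase/resazurin added. Fluorescence read after 20 min at RT, 525/598 nm.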
* hit, by the source's call; i = inactive; ? = inconclusive; · = no result given; + = active, no number. Compounds with a hit are over-represented: about 21% of the library has one in this group of screens. Unless noted, calls follow the shape of the dose curve; as a rule, active = well fitted curve in the direction sought with a large enough effect; inconclusive = small, poorly fitted or top-dose-only effect, or another doubt; inactive = no such curve, though single readings can be large; an effect the other way counts as inactive or inconclusive.

SMILES | Pf growth 48h | Shiga inhibitor | CHX counter | NS1 inh | Pf growth 96h | Giardia FBPA inh
COCCN(C(=O)CSc1nc(N)cc(=O)[nH]1)c1c(N)n(Cc2ccccc2)c(=O)[nH]c1=O | -6.7% | · | · | · | 30.0% | ·
Cc1nn(CC(=O)Nc2ccc3c(c2)CCC3)c(C)c1[N+](=O)[O-] | -23.1% | · | · | · | -8.9% | ·
CCCOc1ccc(C(=O)CCN2CCCCC2)cc1 | 13.1% | -11.4 | 5.0 | -42.8% | · | -4.2%
CC1CCCCC1NC(=O)CSc1nnc(CC(=O)Nc2ccccc2F)n1C (stereo unspecified) | -0.9% | 2.8 | -2.2 | 9.1% | 157.0% | -1.3%
Cc1ccc(-c2cc(C(=O)NCc3cccs3)no2)cc1 | 103.5% | 23.1 | 9.1* | 9.4% | 17.2% | 3.8%
COc1ccc(-c2cc(C(=O)N3CC4(C)CC3CC(C)(C)C4)no2)cc1OC (stereo unspecified) | 0.928µM* | -4.1 | -3.4 | -52.3% | ? | -23.4%
O=S(=O)(Nc1cccc(-c2ccc(N3CCCCCC3)nn2)c1)c1ccc(C(F)(F)F)cc1 | 94.8% | 40.8* | 30.8* | 21.7% | ? | 4.5%
COc1ccc(C=Nc2cccnc2N)cc1 | 70.9% | · | 24.0* | -15.8% | 47.6% | -9.1%
CCOc1ccc(S(=O)(=O)NCc2cccnc2)cc1C(C)C | 29.5% | · | 0.3 | 1.9% | 0.1% | -0.3%
COc1cc(O)c(C(CCN2CCOCC2)c2ccc3c(c2)OCO3)c(OC)c1 (stereo unspecified) | 1.65µM* | -3.0 | -3.4 | -1.0% | 2.33µM* | ?
Cc1ccc2nc(N)[nH]c(=O)c2c1Sc1ccncc1 | 4.78µM* | · | · | · | 2.13µM* | ·
Clc1ccc2c(c1)[C@H]1OCC[C@H]1[C@@H](c1ccco1)N2 | 100.5% | 65.9* | 24.6* | -3.8% | ? | -28.1%
Cc1ccccc1C1C(C#N)=C(N)N(N(C)C)C2=C1C(=O)CC(C)(C)C2 (stereo unspecified) | · | -2.9 | -1.7 | -0.7% | -3.2% | -16.3%
O=C(NCc1ccc(/C=c2\sc3n(c2=O)CCN=3)o1)C(=O)Nc1ccccc1 | 18.0% | 25.7 | 20.0 | · | 19.9% | ?
CCN(CC)CCN(C(=O)c1ccc2c(c1)OCCO2)c1nc2cc3c(cc2s1)OCO3 | 6.6% | -14.6 | -4.0 | -2.2% | 29.3% | ?
O=[N+]([O-])c1ccc(OCCCCN2CCc3ccccc3C2)cc1 | 9.0% | 6.7 | -1.8 | 18.8% | ? | ?
Cn1c2ccccc2c(=O)c2cc(C#Cc3ccsc3)ccc21 | -12.6% | 16.7 | 9.3* | 23.6% | ? | -15.6%
COc1cnc(-c2ccccc2)nc1Oc1ccc(Cl)cc1C | -26.5% | -6.7 | -1.6 | · | -8.5% | 0.8%
O=C(Nc1cccc(S(=O)(=O)N2CCCCC2)c1)c1ccc2ccccc2n1 | -18.9% | -20.6 | 25.2* | 22.0% | 0.0% | -6.5%
Cc1ccc(-n2c(N)c(C(=O)N3CCOCC3)sc2=S)cc1 | 2.4% | 2.6 | 3.5 | -1.7% | -0.6% | -18.9%
O=C(CN(C(=O)CNS(=O)(=O)c1ccccc1)c1ccc2c(c1)OCCO2)NC1CCCCC1 | ? | 17.5 | 24.0* | -0.6% | ? | -6.0%
COc1cccc(-c2noc(N)c2C#N)c1 | 7.38µM* | 21.2 | 17.2* | -54.5% | -2.5% | 10.8%
CC1(C)OC(=O)C=C[C@@]2(C)C1C[C@@H](O)[C@]1(C)C2CC[C@@]2(C)C(c3ccoc3)OC(=O)[C@H]3O[C@]321 (stereo partly specified) | · | · | · | · | · | 0.0%
N#Cc1ccc(N2Cc3ccccc3C2=NC(=O)c2cccs2)cc1 | 62.1% | + | 37.9* | 1.3% | -14.5% | -1.8%
COCCNC(=O)c1sc2nc(-c3ccccc3)cn2c1C | 56.5% | 70.1* | 29.0* | -7.0% | 51.7% | 0.1%
SMILES | Pf growth 48h | Shiga inhibitor | CHX counter | NS1 inh | Pf growth 96h | Giardia FBPA inh
CCOc1c(Cl)cc(CNc2nnnn2C)cc1OC | 5.86µM* | -9.1 | 1.2 | 22.4% | 0.3% | -3.3%
O=C1CC(c2ccccc2Cl)=NN(c2ncnc3ccccc23)C1=O | 0.4% | 93.7* | 40.9* | · | -22.8% | ?
c1ccc2c(c1)nc1n2C2(N3CCOCC3)CCCC2C1N1CCOCC1 (stereo unspecified) | 24.9% | 41.7 | 10.5* | -0.8% | -10.1% | -6.5%
O=C1OC2(c3cc(I)c(O)c(I)c3Oc3c2cc(I)c(O)c3I)c2c(Cl)c(Cl)c(Cl)c(Cl)c21 | · | -14.7 | -7.0 | · | · | ?
CC1=NN(C(=O)c2nn(C)cc2Br)C(O)(C(F)(F)F)C1 (stereo unspecified) | 17.2% | 59.5* | 35.1* | -1.5% | ? | 2.5%
CCOC(=O)CNC(=O)c1cnn2cccnc12 | 25.5% | 50.8 | 41.7* | 2.5% | ? | -8.5%
COC(=O)c1cnc2ccccc2n1 | -3.5% | 28.8 | 15.8* | 4.7% | 16.9% | -2.4%
O=C(NCc1cccc(Cl)c1)c1ccc2c(c1)OCO2 | 17.0% | 41.0 | 21.1* | -8.0% | · | -2.2%
COc1cccc(C2CC(c3cccs3)=NN2C(=O)CSC2=NN3CCCC(=O)N=C3S2)c1OC (stereo unspecified) | 7.38µM* | 10.3 | -4.3 | -11.3% | 0.465µM* | 2.3%
Cc1nc2ccc(NC(=O)Cc3ccccc3F)cc2s1 | 117.2% | 102.6* | 58.2* | -4.0% | 99.8% | 0.0%
O=C1CN(C(=O)COc2ccc(Br)cc2Br)c2ccccc2N1 | -28.0% | 28.0 | 11.3 | · | ? | -0.9%
Cc1ccc(/C(O)=C2/C(=O)C(=O)N(CCCn3ccnc3)C2c2cccnc2)cc1 (stereo unspecified) | · | · | · | 9.0% | · | ·
O=C(/C=C/c1c(Cl)nc2ccccn12)N1CCCCC1 | 70.4% | 49.4 | 38.5* | · | 111.5% | -0.2%
Cc1ccc(C(=O)Nn2cnnc2)cc1S(=O)(=O)N1CCOCC1 | 76.3% | 2.8 | -1.7 | -0.3% | 30.0% | 0.6%
COc1ccc(CCn2nc(C)c([N+](=O)[O-])c2C)cc1 | ? | 83.2* | 30.3* | 4.6% | ? | -5.5%
CCOc1cc2c(cc1OCC)-n1cccc1C(c1cccc(OCC)c1O)NC2 (stereo unspecified) | 14.7µM* | 7.6 | 6.7 | 0.6% | -20.4% | 5.2%
CC(/C=N/NC(=O)Cn1nnc(N)n1)=C\c1ccc(C(C)C)cc1 | 2.4% | 76.9* | 24.3* | 1.1% | 30.6% | -3.1%
CCOc1ccc(/C=C2\CCc3ccccc3C2=O)cc1 | 25.5% | 70.7* | 29.9* | -1.5% | i | 2.6%
CCOc1ccccc1N(C(=O)CNS(=O)(=O)c1ccccc1)C(CC)C(=O)NCc1ccco1 (stereo unspecified) | · | 6.9 | 7.1 | -4.3% | 7.38µM* | -1.4%
CN1CCc2c(sc(N)c2C(=O)c2ccc(Cl)cc2)C1 | ? | 7.9 | 6.5 | -1.8% | 4.65µM* | -26.1%
Cc1ccc(C(=O)/C=C/c2cn(CN3CCN(C)CC3)c3ccccc23)cc1 | 34.9% | 85.4* | 34.7* | -17.5% | · | -14.8%
CC(=O)c1cnc2c(-c3ccccc3)c(-c3ccccc3)nn2c1C | -11.1% | -5.5 | -2.1 | -3.6% | ? | -8.6%
COc1ccc(C(CNC(=O)c2cccc(NS(=O)(=O)c3ccc(Br)cc3)c2)N(C)C)cc1 (stereo unspecified) | 0.0% | · | · | · | ? | ·
CC(NC(=O)CSC(=S)N1CCCC1)c1ccc(S(N)(=O)=O)cc1 (stereo unspecified) | 10.6% | · | · | · | ? | ·
